From PubChem BioAssay (Tox21) come the findings set out here.

Assay [1] can be described thus: A CellTox Green Cytotoxicity Assay to monitor cytotoxicity in HepG2 cells - 16 hour (AID 1224876). Further: nearly all actives have a fitted effect of over 45% in size. In short, it runs like this: (§1)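 Continuous culture of HepG2 cells with a membrane-impermeant DNA dye; rising fluorescence marks dead cells. Compound exposure lasted up to 40 h at 37 C, with reads every 8 h from 0 h.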
Assay [2] can be described thus: qHTS RealTime-Glo MT Cell Viability Assay in HepG2 cells - 32 hour (AID 1224877). Further: nearly all actives have a fitted effect of over 55% in size. In short, it runs like this:
(§2)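 Tox21 10K library screened in qHTS format on HepG2 cells carrying RealTime-Glo reagents. Compounds were added after a 5 h preincubation, and the luminescent signal from continuous culture was measured repeatedly during 40 h treatment.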
A general note: qHTS replaces the single test concentration by a dilution series.

Assay [3] can be described thus: A CellTox Green Cytotoxicity Assay to monitor cytotoxicity in HepG2 cells - 24 hour (AID 1224878). Further: nearly all actives have a fitted effect of over 45% in size. In short, it runs like this: as §1
Assay [4] is described as follows: A CellTox Green Cytotoxicity Assay to monitor cytotoxicity in HepG2 cells - 40 hour (AID 1224879). Further: nearly all actives have a fitted effect of over 40% in size. In short, it runs like this: as §1
The nature of assay [5]: qHTS RealTime-Glo MT Cell Viability Assay in HEK293 cells - 0 hour (AID 1224880). Further: top concentration of the series differs between compounds; nearly all actives have a fitted effect of over 45% in size. In short, it runs like this: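 qHTS format; HEK293 cells with NanoLuc/prosubstrate reagent, 37 C/5% CO2 for 5 h pre-dosing; compounds 23 nL in DMSO; luminescence at each time point reflects viable cells.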
Assay [6] is described as follows: A CellTox Green Cytotoxicity Assay to monitor cytotoxicity in HEK293 cells - 32 hour (AID 1224881). Further: nearly all actives have a fitted effect of over 40% in size. In short, it runs like this: (§3)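 Each value comes from one timepoint of a single continuous run in which HEK293 cells with CellTox Green were exposed to compound for up to 40 h at 37 C, dye fluorescence rising with cell death.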
Assay [7] can be described thus: A CellTox Green Cytotoxicity Assay to monitor cytotoxicity in HepG2 cells - 0 hour (AID 1224882). Further: nearly all actives have a fitted effect of over 35% in size. In short, it runs like this: as §1
The nature of assay [8]: A CellTox Green Cytotoxicity Assay to monitor cytotoxicity in HepG2 cells - 32 hour (AID 1224883). Further: nearly all actives have a fitted effect of over 50% in size. A digest of the protocol:
as §1

A short description of assay [9]: A CellTox Green Cytotoxicity Assay to monitor cytotoxicity in HEK293 cells - 8 hour (AID 1224884). Further: nearly all actives have a fitted effect of over 35% in size. Further: potency means the concentration at half of the fitted maximal effect. A digest of the protocol: as §3
Assay [10] in a line: qHTS RealTime-Glo MT Cell Viability Assay in HepG2 cells - 16 hour (AID 1224885). Further: nearly all actives have a fitted effect of over 50% in size. A digest of the protocol:
as §2

A number with no mark means an inactive call. Inconclusive results are not listed. The source made the active and inactive calls. The call rests on the fitted dose curve; in most records, active means well fitted curve in the direction sought with a large enough effect in the repeat runs; inconclusive means weak or mixed curves; inactive means no such curve, though single readings can be large; an effect the other way counts as inactive or inconclusive.

Turning to `C[C@H]1O[C@H](O[C@H]2[C@H](O)[C@@H](O)[C@@H](O[C@H]3[C@H](O)[C@@H](O)[C@H](O)O[C@@H]3CO)O[C@@H]2CO)[C@H](O)[C@@H](O)[C@@H]1N[C@H]1C=C(CO)[C@@H](O)[C@H](O)[C@H]1O`, the Potency entry in assay [1], in assay [3], in assay [4], in [6], in assay [7] and in [8] was “inactive” each time. Besides, in assay [9], the Potency result is “inactive”. For the same molecule, the molecule was called inactive in [2], in assay [5] and in assay [10].
On to `CNCc1ccccc1`, for which the Potency result in [1], in assay [3], in [4], in assay [6], in [7] and in assay [8] was “inactive” throughout. The call in assay [2], in assay [5] and in [10] was inactive.
As to `CC(C)CCC(=O)CCC(C)C`, the Potency entry in assay [1], in assay [3], in assay [4], in [6], in [7] and in assay [8] was “inactive” each time. The Potency result in [9] is “inactive”. Further, the result in [2], in assay [5] and in [10] was inactive.
Regarding `O=C(O)C(=O)Nc1cccc(-c2nn[nH]n2)c1`, the Potency result in assay [1], in assay [3], in assay [4], in assay [6], in assay [7] and in [8] was “inactive” throughout. For the same molecule, in [9], the Potency entry is “inactive”. Further, the result in assay [2], in assay [5] and in [10] was inactive.
On to `CN[C@@H]1[C@H](O)[C@H](NC)[C@H]2O[C@@]3(O)C(=O)C[C@@H](C)O[C@H]3O[C@@H]2[C@H]1O`, for which the Potency entry in assay [1], in assay [3], in assay [4], in assay [6], in [7] and in assay [8] was “inactive” in each case. In addition, in assay [9], the Potency entry is “inactive”. Moreover, the molecule was called inactive in assay [2], in [5] and in [10].
As for `CCCCC(=O)N(C)C`, the Potency result in assay [1], in assay [3], in [4], in [6], in [7] and in [8] was “inactive” each time. Also, the Potency entry in assay [9] was “inactive”. Also, the molecule was called inactive in assay [2], in [5] and in assay [10].
On to `C=CCOCC(O)CCl` (centres undefined), for which the Potency entry in assay [1], in [3], in [4], in assay [6], in assay [7] and in [8] was “inactive” in each case. For the same molecule, the Potency entry in assay [9] is “inactive”. Moreover, the result in assay [2], in assay [5] and in assay [10] was inactive.
As to `CNC(=O)NC`, the Potency result in [1], in assay [3], in [4], in assay [6], in assay [7] and in [8] was “inactive” each time. In addition, the molecule was called inactive in [2], in assay [5] and in [10].
As to `CCNC(=O)/C=C/c1cccc(Br)c1`, the Potency entry in [1], in assay [3], in assay [4], in [6], in assay [7] and in assay [8] was “inactive” each time. In addition, in [9], the Potency result is “inactive”. In addition, the call in assay [2], in assay [5] and in [10] was inactive.
Consider `CC(C)CCCC(C)CC=O` (centres undefined), for which the Potency entry in [1], in assay [3], in [4], in assay [6], in assay [7] and in [8] was “inactive” each time. Also, the Potency result in assay [9] is “inactive”. Besides, the molecule was called inactive in assay [2], in [5] and in [10].
In the case of `CCCCCCCCCCCCCC(=O)OC`, the Potency result in assay [1], in [3], in assay [4], in assay [6], in assay [7] and in assay [8] was “inactive” throughout. For the same molecule, the molecule was classed as inactive in assay [2], in assay [5] and in assay [10].
As to `CCCCC(CC)COC(=O)c1ccccc1` (centres undefined), the Potency entry in [1], in [3], in assay [4], in [6], in assay [7] and in assay [8] was “inactive” throughout. In addition, the Potency result in assay [9] is “inactive”. The call in [2], in assay [5] and in assay [10] was inactive.
Turning to `CCCCCCCCCOCC1CO1` (centres undefined), the Potency entry in assay [1], in assay [3], in [4], in assay [6], in [7] and in assay [8] was “inactive” each time. Besides, the Potency entry in [9] was “inactive”. In addition, the call in assay [2], in [5] and in assay [10] was inactive.
Take `CO[Si](CCCCl)(OC)OC`: the Potency entry in assay [1], in assay [3], in assay [4], in assay [6], in [7] and in assay [8] was “inactive” each time. The Potency result in [9] was “inactive”. Moreover, the call in assay [2], in [5] and in [10] was inactive.
With `C=CCOc1c(Br)cc(Br)cc1Br`, the Potency entry in assay [1], in assay [3], in assay [4], in assay [6], in assay [7] and in assay [8] was “inactive” each time. Besides, in assay [9], the Potency entry was “inactive”. Moreover, the molecule was classed as inactive in assay [2], in assay [5] and in [10].
Turning to `CCC(CO)CO`, the Potency result in assay [1], in assay [3], in assay [4], in assay [6], in [7] and in assay [8] was “inactive” in each case. The Potency result in [9] is “inactive”. The call in assay [2], in assay [5] and in assay [10] was inactive.
With `CC(C)COC(=O)COc1ccc(Cl)cc1Cl`, the Potency entry in [1], in [3], in assay [4], in [6], in [7] and in [8] was “inactive” throughout. Also, the molecule was called inactive in assay [2], in assay [5] and in [10]. For the same molecule, the Potency in assay [9] was 43.6 µM (active).
Take `CC(C)COC(=O)CCCCC(=O)OCC(C)C`: the Potency entry in assay [1], in [3], in assay [4], in [6], in assay [7] and in [8] was “inactive” in each case. Also, the outcome in [2], in [5] and in [10] was inactive.
As for `CCC(=O)OCCC(C)CCC=C(C)C` (centres undefined), the Potency result in assay [1], in assay [3], in [4], in assay [6], in assay [7] and in [8] was “inactive” throughout. For the same molecule, the molecule was classed as inactive in [2], in [5] and in assay [10].
As to `O=C(O)c1ccccc1C(=O)Nc1ccc(S(=O)(=O)Nc2nccs2)cc1`, the Potency result in [1], in [3], in [4], in assay [6], in assay [7] and in assay [8] was “inactive” in each case. Further, the Potency result in [9] was “inactive”. Besides, the molecule was called inactive in [2], in assay [5] and in assay [10].
With `OC[C@@H](O)[C@H](O)[C@@H](O)[C@@H](O)CO`, the Potency result in [1], in [3], in assay [4], in assay [6], in [7] and in assay [8] was “inactive” throughout. The molecule was called inactive in [2], in assay [5] and in assay [10].
Regarding `CCCCCCCC[Si](OCC)(OCC)OCC`, the Potency entry in [1], in assay [3], in [4], in [6], in assay [7] and in [8] was “inactive” throughout. Also, the Potency entry in assay [9] is “inactive”. Further, the call in assay [2], in assay [5] and in assay [10] was inactive.
Take `F[Si-2](F)(F)(F)(F)F`: the Potency entry in [1], in assay [3], in [4], in assay [6], in [7] and in assay [8] was “inactive” in each case. The Potency result in assay [9] was “inactive”. Besides, the molecule was called inactive in assay [2], in [5] and in assay [10].
